Assay outcomes from PubChem.
L929 necroptosis = blocks zVAD induced death of L929 cells. L929 zVAD necroptosis rescue, ATP luminescence, 24 h; with zVAD 60 µM. viability rescue, % at 10 µM. 0.38% of 220,000 active. AID 1377;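 active = activation, scaled between plate controls, above about 75%, limit read from the data; inactive = activation under that limit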;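 also: 0% = zVAD with DMSO and 100% = DMSO alone without zVAD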
Calb FLC = C. albicans growth modulation with fluconazole. C. albicans CaCi-2 (fluconazole-resistant clinical isolate) + fluconazole, Alamar Blue growth, 48 h. 0.57% of 300,000 active. growth inhibition, % (no concentration beside the values);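 active = growth inhibition above about 58% in most replicates, limit read from the data, passing the limit was not always enough; inconclusive = exactly half the replicates above a set limit; inactive = most replicates below a set limit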;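 also: all wells also contain fluconazole at 8 µg/ml as a sub-toxic cotreatment; 0% = median of DMSO wells and 100% = median of geldanamycin control wells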
HIF activator = HIF pathway transcriptional activation; U2OS HRE-luciferase reporter, luminescence; normalized: DMSO 0%, desferrioxamine 100%; activation, % at 7.5 µM (by protocol); 0.32% of 300,000 active;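 active = mean activation of at least 10% of the iron chelator positive control signal, with at least half of replicates also reaching 10%; inconclusive = mean and replicate majority disagree about reaching 10%; inactive = mean and most replicates under 10%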
TNF death inh = inhibitors of TNF-alpha induced necroptosis in Jurkat FADD-/- cells | Jurkat FADD-/- TNF necroptosis rescue, ATP luminescence, 24 h; 0 = TNF only, 100 = no-TNF cells | activation (protection from cell death), % at 10 µM | 0.068% of 220,000 active;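 active = activation, meaning protection from cell death, of at least 50% relative to plate controls; inactive = activation below 50%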;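 also: necroptosis triggered by 40 ng/mL TNF-alpha added together with compound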
The depositor's hits bear a star; ? = inconclusive; . = no result shown. Rows were chosen to be rich in hits. Some 1.1% of all compounds tested hit in one or more screens of this group.

SMILES	L929 necroptosis	Calb FLC	HIF activator	TNF death inh
Cc1ccccc1C(=O)Nc1cc(NC(=O)c2ccccc2C)cc(C(=O)O)c1	.	1	-2	.
COC(=O)Cc1[nH]nc2c1C(c1c[nH]c3ccccc13)C(C#N)=C(N)O2 (centres undefined)	1	24	0	-8
CCCC(=O)NC(c1ccc(N(C)C)cc1)c1ccc2cccnc2c1O (centres undefined)	.	92*	48*	.
COc1ccc(NC(=O)CS(=O)c2cccc(Cl)c2)cc1 (centres undefined)	.	-13	1	.
Cc1cc(N/N=C/c2ccc(O)cc2O)nc(-c2ccccc2O)n1	6	3	21*	-6
CCCOc1cccc(-c2nnc(NC(=O)c3ccco3)s2)c1	.	88*	0	.
O=C(/C=C/c1ccc([N+](=O)[O-])cc1)N(c1ccccn1)C1CCCCC1	1	1	0	-1
CC(CCc1ccccc1)NC(=O)CN1CCN(Cc2ccccc2)C1=O (centres undefined)	0	8	0	-1
O=C(Nc1ccc(F)c(Cl)c1)NC1CC1	1	83*	0	1
COc1cc(/C=C(\C#N)C(=O)c2c[nH]c3ccccc23)cc(OC)c1O	0	25	0	1
O=c1[nH]c(C2CCN(S(=O)(=O)c3ccc(S(=O)(=O)NC4CC4)cc3)CC2)nc2c1nnn2Cc1cccc(F)c1	.	2	1	.
CCOCc1nnc(NC(=O)c2cc(Cl)ccc2OC)s1	0	3	1	-1
CCCOc1cccc(C(=O)Nc2cccnc2)c1	4	110*	.	-1
CCCN(Cc1nnc(-c2ccccc2Cl)o1)C(=O)c1cc(S(=O)(=O)N2CCOCC2)ccc1F	.	2	1	.
COc1ccc(Cl)cc1NC(=O)C1CC(c2c(F)cccc2Cl)=NO1 (centres undefined)	.	-11	0	.
O=C(/C=C1\NC2(CCCC2)Cc2ccccc21)C(=O)N/N=C/c1ccccc1O	37	95*	0	-7
CNC(=O)C12CCC(C)(c3nc4cc(C)c(C)cc4nc31)C2(C)C (centres undefined)	0	5	0	0
COc1cccc(/C=N/NC(=O)c2c(C)nc3ccc(Cl)cn23)c1O	.	104*	86*	.
CCOc1cc(N2CCOCC2)c(OCC)cc1NC(=O)[C@H](C)N1C(=O)C2CC=CCC2C1=O (some centres undefined)	2	-3	0	1
CCCC(=O)NC(c1ccccc1Cl)c1ccc2cccnc2c1O (centres undefined)	.	83*	71*	.
Cc1ccc(S(=O)(=O)/N=C2/NC(=O)/C(=C\c3cc(Br)cc(Br)c3O)S2)cc1	.	123*	.	.
Cn1cc(C(c2ccccn2)c2cn(C)c3ccccc23)c2ccccc21	-1	94*	-2	0
COCc1nnc(NC(=O)c2cc(Cl)ccc2OC)s1	0	?	877*	-1
COc1ccc(-c2cc3ccccc3[nH]2)cc1	1	32	3	1
CS(=O)(=O)c1ccc2nc(NC(=O)CS(=O)(=O)Cc3ccccc3)sc2c1	4	-11	0	2
SMILES	L929 necroptosis	Calb FLC	HIF activator	TNF death inh
CCc1ccccc1NC(=O)C1CCN(C(=O)c2ccc([N+](=O)[O-])cc2)CC1	2	20	0	2
CCCCC(=O)NNC(=S)NC(=O)c1ccc([N+](=O)[O-])cc1	1	?	0	1
O=C(Nc1cccc(Cl)c1N1CCOCC1)c1cccs1	.	5	1	.
CCN1/C(=C/c2ccc3ccccc3[n+]2CCCS(=O)(=O)[O-])C=Cc2cc(C)ccc21	.	-4	-2	.
Cc1cc(NC(=O)c2ccc([N+](=O)[O-])o2)ccc1NC(=O)c1ccco1	2	58*	2	-20
CCOC(=O)N1C(=O)C2(CCCCC2)N(c2ccccc2Cl)C1=S	1	100*	1	1
CCOc1ccc(S(=O)(=O)N2CCCCC2)cc1NC(=O)c1c(CC)noc1C	.	2	0	.
CC(=O)N(CC1CCCO1)c1nnc(-c2cnccn2)s1 (centres undefined)	0	-4	-2	76*
Cc1ccc2nc(-c3ccc(O)c(O)c3)cn2c1	.	46	29*	.
CCN(CC)C(=O)Cn1c(=O)n(-c2ccccc2)c(=O)c2c3c(sc21)CCC3	0	113*	-1	0
O=c1c2ccccc2nc(COc2ccccc2)n1/N=C/c1ccc(O)cc1O	3	57	61*	-15
CC(CCc1ccccc1)NC(=O)CN1CCN(c2ccc(O)cc2)CC1 (centres undefined)	-1	95*	0	-8
COc1ccc(C)cc1S(=O)(=O)N1CCC2(CC1)OCCN2S(=O)(=O)c1ccccc1	.	-3	-1	.
CCCCN1C(=O)/C(=C(/C#N)C(=O)N2CCCC2)c2ccccc21	1	-10	0	-3
CC/C(=N\NC(=S)Nc1cccc(C)c1)c1ccccc1	0	5	0	0
CCCCCc1ccc(-c2ccc(/C=C/C(=O)O)cc2)nc1	0	81*	-5	-1
O=C(Cc1ccc(Cl)cc1)Nc1ccc(Br)cc1	0	42*	2	11
Cc1cccc(NNC(=O)C(=O)NNc2cccc(C)c2)c1	-1	100*	0	0
Cc1ccc(C(=O)NC(C)C(c2cccs2)N2CCCC2)s1 (centres undefined)	1	-15	0	0
O=C1NCCN1Cc1ccccc1	1	-13	0	1
O=[N+]([O-])c1cc(Cl)c(O)c2ncccc12	-1	107*	-1	1
O=C(CCC(=O)Nc1ccc(Cl)cc1Cl)N/N=C/c1ccc([N+](=O)[O-])o1	15	101*	1	-12
Cc1cc(C(C#N)c2cccc(Cl)c2)n2ncnc2n1 (centres undefined)	0	96*	-1	-1
COC(=O)CSC1=C(C#N)C(c2ccc(C(C)C)cc2)CC(=O)N1 (centres undefined)	9	2	0	56*
Cc1ccccc1C(=O)Nc1nnc(-c2ccc(F)cc2)o1	1	89*	0	-2
SMILES	L929 necroptosis	Calb FLC	HIF activator	TNF death inh
COc1cccc(NC(=O)CN(C)C(=O)c2cc(C)on2)c1	.	5	0	.
CCCCCCc1c(O)nc(SCCN(C)C)[nH]c1=O	0	-4	0	-2
O=C(c1cc2c(s1)CCCCC2)N1CCN(c2ncccn2)CC1	0	76*	0	-2
Cc1ccc(OCc2cc(C(=O)N3CCC(c4ccccc4Cl)C3)no2)cc1C (centres undefined)	.	5	3	.
CN1/C(=C/C(=O)c2cccs2)Sc2ccccc21	0	84*	1	-8
S=c1[nH]nc(COc2ccc(Cl)cc2Cl)n1-c1ccccc1	.	-9	-1	.
O=C(COc1ccc2ccccc2c1)NNC(=O)C(=O)Nc1ccccc1	.	-10	0	.
COC(=O)Cn1nc(-c2ccccc2)c2ccccc21	0	86*	0	0
COc1ccc(C(=O)N/N=C(\Cc2ncc[nH]2)c2ccccc2)cc1	27	98*	4	0
NC1=NC[C@H](CC2CCCCC2)N1CCc1cc(C(F)(F)F)cc(C(F)(F)F)c1	-1	92*	-1	-27
